From PubChem BioAssay (Tox21)
Unmarked numbers belong to inactive results. Activity calls are given as the source filed them. The call rests on the fitted dose curve; in most records, active means well fitted activation curve with a large enough effect in the repeat runs; inconclusive means weak or mixed curves; inactive means flat fitted curve, though single readings scatter.

Assay: A CellTox Green Cytotoxicity Assay to monitor cytotoxicity in HepG2 cells - 0 hour (AID 1224882); further: nearly all actives have a fitted effect of over 35% in size
Conditions: CellTox Green fluorescence; series mostly up to 76.8 µM; cytotoxicity: at the top concentration
Description: National Center for Advancing Translational Sciences [NCATS]
NIH Chemical Genomics Center [NCGC]
U.S. Environmental Protection Agency [EPA]
National Institutes of Environmental Health Sciences [NIEHS]
National Toxicology Program [NTP]
Cell-based models are critical for drug discovery. Determining the natural cytotoxic effects resulting from test compounds is an essential research activity. A CellTox Green Cytotoxicity Assay to monitor cytotoxicity in real time of continues cell culture during 40 hours of the compound treatment was used to screen Tox21 10K library compounds in HepG2 cells. CellTox Green Cytotoxicity Assay is a nonlytic, homogeneous, biofluorescent method to measure cytotoxicity in cell culture after experimental manipulation. The assay system uses a proprietary asymmetric cyanine dye that is excluded from viable cells but preferentially stains the dead cell's DNA. […] Viable cells produce no appreciable increases in fluorescence. Therefore, the fluorescence signal produced by the binding interaction with dead cell DNA is proportional to cytotoxicity.
The mixture of HepG2 cell suspension and reagents were dispensed at 600cells/6 ul/well in 1536-well tissue culture treated black solid bottom plates using a Multidrop dispenser. After the assay plates were incubated at a 37 C/5% CO2 incubator for 5 hours, 23 nL of compounds dissolved in DMSO, positive and negative controls was transferred to the assay plate by a pintool work station. The plates were incubated at 37 C for 40 hours. The fluorescence intensity were measured at 0h, 8h, 16h, 24h, 32h and 40h time points using ViewLux plate reader during compound treatment.
On the % scale 0 is the no-effect control and ±100 the full control effect; potency means the concentration at half of the fitted maximal effect.

SMILES	cytotoxicity	Potency
CC(C)(C)c1cc(CCC(=O)NCCCCCCNC(=O)CCc2cc(C(C)(C)C)c(O)c(C(C)(C)C)c2)cc(C(C)(C)C)c1O	1.43%	
C/C=C/C(=O)C1=C(C)CCCC1(C)C	12.8%	
C=CC(C)C#N (stereo not given)	-4.49%	
Cc1cnccn1	-10.1%	
O=C=NCc1cccc(CN=C=O)c1	0.25% [at 15.8 µM]	
CCCCCCCCCCCCN(CCO)CCO	0.531%	
CCNc1nc(NC(C)CC)nc(OC)n1 (stereo not given)	2.92%	
CCCC(C)CCC(C)=O (stereo not given)	4.76%	
C#CC(O)CCC (stereo not given)	-3.18%	
O=C(c1ccccc1)c1cc(Cl)ccc1O	0.672%	
CSc1c(Cl)c(Cl)c(Cl)c(Cl)c1Cl	0.269%	
CCN=C1C=CC(=C(c2ccc(N(CC)CC)cc2)c2ccc(N(CC)CC)cc2)c2ccccc21	-20.6%	
CCCC(=O)OCC(COC(=O)CCC)OC(=O)CCC	0.43%	
CCCCN(CCCC)CCC(O)c1cc2c(Cl)cc(Cl)cc2c2cc(C(F)(F)F)ccc12 (stereo not given)	-9.76% [at 35.3 µM]	
C=CCCCCCCC=C	0.808%	
O=C1NCCN1CCN1CCC(c2cn(-c3ccc(F)cc3)c3ccc(Cl)cc23)CC1	-6.85% [at 35.3 µM]	
Cc1c(C(=O)O)cccc1[N+](=O)[O-]	-1.82%	
CCCCOCC	-9.67%	
NC(=O)C(=O)N/N=C/c1ccc([N+](=O)[O-])o1	-3.28% [at 35.3 µM]	
C=CC(C)(CCC=C(C)C)OC(=O)/C=C/c1ccccc1 (stereo not given)		27.5 µM (active)

SMILES	cytotoxicity	Potency
C=CC(=O)OCCC#N	-13.7%	
O=Cc1ccc(F)cc1	2.15%	
S=C(SSSSSSC(=S)N1CCCCC1)N1CCCCC1	-6.55% [at 15.8 µM]	
CC(C)(c1cc(Br)c(O)c(Br)c1)c1cc(Br)c(O)c(Br)c1		inactive
COc1cc(C=C2CCC/C(=C\c3ccc(O)c(OC)c3)C2=O)ccc1O	13.1% [at 35.3 µM]	
CCCCCCCOC(=O)c1ccc(O)cc1		inactive
Clc1ccc(C(Cn2ccnc2)OCc2ccsc2Cl)c(Cl)c1 (stereo not given)	-6.47% [at 35.3 µM]	
C=C/C=C/C=C/CCCCC	-3.64% [at 15.8 µM]	
CC(C)N=C(N)/N=C(\N)Nc1ccc(Cl)cc1	-3.86% [at 35.3 µM]	
CCCN(CCc1cccs1)[C@H]1CCc2c(O)cccc2C1	-14.3% [at 35.3 µM]	
CC(C(O)c1ccccc1)N(C)CCOC(c1ccccc1)c1ccccc1 (stereo not given)	0.0224% [at 35.3 µM]	
C/C=C/CO	7.43%	
COc1ccccc1OCCNCC(O)COc1cccc2[nH]c3ccccc3c12 (stereo not given)	-14.3% [at 35.3 µM]	
c1cc[nH]c1	3.03%	
O=C(O)CCn1c2c(c3ccccc31)C[C@H](NS(=O)(=O)c1ccc(F)cc1)CC2	-9.85% [at 35.3 µM]	
CCc1c(Br)c(Br)c(Br)c(Br)c1Br	6.85%	
O=C(Nc1ccc(Cl)c(Cl)c1)c1cc(Cl)cc(Cl)c1O	10.9%	
CCN(CC)CCOC(=O)C1(C2CCCCC2)CCCCC1	-0.946% [at 35.3 µM]	
Cc1cncc(C)c1	-0.0522%	
CCO[Si](CCCSSSSCCC[Si](OCC)(OCC)OCC)(OCC)OCC	3.26%	
